Source: PubChem BioAssay AID1508642 (National Center for Advancing Translational Sciences (NCATS), 2021)
About 200 (0.47%) of roughly 43,000 compounds were called active. Not shown: some 12% with an inconclusive outcome. This excerpt belongs to a sample that is enriched for actives. A number with no mark means an inactive call. The call rests on the fitted dose curve; in most records, active means well fitted cell-killing curve with a large enough effect; inconclusive means small, poorly fitted or top-dose-only effect, or effect the other way; inactive means flat fitted curve, though single readings scatter.

experiment: Cell viability qHTS assay in S16 Pmp22-F2sN cells; details: S16 Pmp22-F2sN Schwann cells (luciferase reporters placed in the Pmp22 gene) viability, CellTiter-Glo, 24 h; series mostly up to 57.5 µM; activity change, negative = cytotoxicity: at the top concentration; further: nearly all actives have a fitted effect of over 65% in size
Description: Assay Provider: Jim Inglese Ph.D. National Center for Advancing Translational Science, National Institutes of Health, Rockville, MD CMT is a heterogeneous group of neurological disorders that affect approximately 1 in 2,500 people. In particular, the most common form of CMT, CMT1A is genetically linked to the duplication of the PMP22 gene which leads to Schwann cell overexpression, thus manifesting itself as a typical case of dose-sensitive diseases. To identify small molecule compounds that can mediate the expression of PMP22 we developed a phenotypic assay screening strategy by utilizing genome editing techniques to construct Schwann cell lines containing novel reporter technology to monitor the transcriptional or translational regulation of PMP22. For high sensitivity we use a bioluminescent reporter system embedded in the 3' UTR of the PMP22 gene (S16(c9) Pmp22-F2sN) to identify compounds that inhibit gene expression. […] We can further discriminate the effect of all transcriptionally active molecules on PMP22 translation or stability with an assay that incorporates a short NLuc peptide (HiBiT) at the C-terminus of expressed PMP22 (S16(f8) PMP22-HiBiT) allowing alpha complementation and luminescence detection of membrane-associated PMP22 protein. These assays were screened against the NCATS Sytravon Library Collection. Miniaturization of these assays to 1536-well plate format for quantitative high throughput screening (qHTS) yielded rich data sets immediately from the qHTS assay (S16(c9) Pmp22-F2sN), when compared with data from a cell viability assay (Cell TiterGlo) to identify compounds that decreased the output signals through cellular toxicity to streamline the selection process of actives for subsequent characterization using the HiBiT assay (S16(f8) PMP22-HiBiT).
Cell viability assay in S16 Pmp22-F2sN cells PROTOCOL TABLE (format as described by Inglese J, Shamu CE and Guy RK. 2007) SEQUENCE No. (e.g., 1, 2, 3, etc.); […] (e.g., Cells, Incubation, Reagent, etc.); VALUE and DESCRIPTION. 1. Cells. Add 500-1,000 cells in 4 uL in growth media (DMEM High Glucose, No Phenol Red media + 10% heat-inactivated FBS + 1% Pen/Strep supplemented media) per well into Greiner 1536-well white/solid bottom high base, TC-treated plates. 2. Compounds. Library compounds and controls added at 23nL per well, transferred by Pin Tool. 3. Incubation. Incubate plates at 37C, 5% CO2, 95% RH for 24 h. 4. Reagent. Add 3uL CellTiter-Glo per well of Greiner 1536-well plates. 5. Incubation. Incubate plates at room temperature for 15 min., protect from light. 6. Detector. FLuc luminescence measured using CCD-based camera (Viewlux). NOTES (numbers refer to Sequence numbers above; values are from representative experiments) 6. Luminescence Read: Clear filter; Exposure = 1 sec, Gain = High, Speed = Slow, Binning = 2X REFERENCES: 1. Inglese J, Shamu CE and Guy RK, Reporting data from high throughput screening of small molecule libraries, Nature Chemical Biology, 2007, 3(8): 438-441. doi.org/10.1038/nchembio0807-438 2. Yasgar A, Shinn P, Jadhav A, Auld DS, Michael S, Zheng W, Austin CP, Inglese J and Simeonov A, Compound Management for Quantitative High-Throughput Screening. J. Assoc. Lab. Auto., 2008, 13: 79-89. doi: 10.1016/j.jala.2007.12.004
On the % scale 0 is the no-effect control and ±100 the full control effect.

Compared with `Cc1ccc(C)c(N2CCN(C(=O)Cn3ncc4c(=O)oc5ccc(C)cc5c43)CC2)c1`, `CCOC(=O)C1CCN(c2csc3ccc(C)cc3c2=O)CC1` is lower in “activity change, negative = cytotoxicity” value: 4.69% for the first, 3.59% for the second.

First: Cc1ccccc1NC(=O)Cn1c(=O)n(CC2CCC(C(=O)NCCc3ccccc3)CC2)c(=O)c2ccccc21 (configuration not stated)
Second: COc1ccc(CCNC(=O)CCCn2c(=O)c3ccccc3n(Cc3ccc(C)cc3)c2=O)cc1OC
The “activity change, negative = cytotoxicity” value of the first is higher: 16.1% for the first, 15.9% for the second.

First: COC(=O)c1c(NC(=O)C(C)Oc2ccc(Cl)c(C)c2)sc(C)c1C (configuration not stated)
Second: COC(=O)c1ccccc1NC(=O)Cn1c(=O)n(-c2cccc(C(F)(F)F)c2)c(=O)c2c(C)c(C)sc21
The “activity change, negative = cytotoxicity” value of the first is lower: 0.0514% for the first, 0.489% for the second.

Going from `Cc1ccccc1C(=O)Nc1cc(C)c(O)c(-c2nc3ccccc3o2)c1` to `COc1ccccc1C(=O)Nc1c(C(=O)Nc2ccc(C)cc2)oc2ccccc12`, the “activity change, negative = cytotoxicity” value falls from 17% to 8.02%.

First: CCOc1ccc(NC(=O)CCC(=O)N2CC(C)Oc3ccc(C)cc32)cc1 (configuration not stated)
Second: CCOc1ccc(NC(=O)Cn2cc(C(=O)c3ccc(C)cc3)c(=O)c3cc4c(cc32)OCCO4)cc1
The “activity change, negative = cytotoxicity” value of the first is higher: 6.01% for the first, -0.757% for the second.

Going from `CN(CC(=O)Nc1ccccc1F)S(=O)(=O)c1ccc2c(c1)c(=O)n(C)c(=O)n2C` to `COc1ccc(CCNC(=O)c2cn(C)c3ccc(S(=O)(=O)N(C)C4CCCCC4)cc3c2=O)cc1OC`, the “activity change, negative = cytotoxicity” value falls from 15.6% to -12.3%.

First: Cc1cccc(C)c1Nc1c(-c2ccccc2O)nc2ncccn12
Second: Cc1ccc(Nc2c(-c3ccc(Cl)cc3)nc3sccn23)c(C)c1
The “activity change, negative = cytotoxicity” value of the first is lower: -10.5% for the first, 28.2% for the second.

First: Cc1ccc(C)c(NC(=O)CSC2=Nc3ccccc3N=C(c3ccc(F)cc3)C2)c1
Second: CC1=C(C(=O)Nc2ccccc2)C(c2ccc(C)cc2)n2nc(SCc3ccccc3C)nc2N1 (configuration not stated)
The “activity change, negative = cytotoxicity” value of the first is lower: -2.61% for the first, 3.66% for the second.

Compared with `O=C(CC1C(=O)N(c2ccccc2)C(=O)N1CCc1cccs1)Nc1ccc(F)cc1` (configuration not stated), `Cc1ccc(NC(=O)c2oc3ccccc3c2NC(=O)Cc2cccs2)cc1` is higher in “activity change, negative = cytotoxicity” value: -17.5% for the first, 10.9% for the second.

Going from `COC(=O)c1ccc(NC(=O)c2cc(S(=O)(=O)N3CCC(C)CC3)cn2C)cc1` to `COc1ccc(S(=O)(=O)n2nc(C)c(S(=O)(=O)N3CCCCCC3)c2C)cc1`, the “activity change, negative = cytotoxicity” value rises from -14.5% to -8.85%.

Going from `CC1CCCCN1CC(=O)N1CCCc2c1c(=O)oc1ccc(OCc3ccccc3)cc21` (configuration not stated) to `COc1ccc(C2NC(=O)N(C)C3=C2C(=O)N(c2ccc(C(=O)O)cc2)C3)cc1` (configuration not stated), the “activity change, negative = cytotoxicity” value rises from 0.438% to 8.03%.

Going from `O=c1cc(CSc2ncn[nH]2)[nH]c2ccc(F)cc12` to `COc1cc2nc(SCc3ccc(F)cc3)n3nc(CCn4c(C)nc5ccccc54)nc3c2cc1OC`, the “activity change, negative = cytotoxicity” value falls from 0.415% to -6.47%.

Going from `CN(C(=O)CSc1nnc(NC(=O)Nc2ccccc2)s1)c1ccccc1` to `CCCCN(CCCNC(=O)c1cc(Nc2ccccc2OC)nc2ccccc12)c1ccccc1`, the “activity change, negative = cytotoxicity” value rises from -10% to 9.74%.

First: Cc1cc(F)ccc1NS(=O)(=O)c1ccc(-n2cccn2)cc1
Second: COc1ccc(N2CCN(S(=O)(=O)c3ccc(-c4coc(C)n4)cc3)CC2)cc1
The “activity change, negative = cytotoxicity” value of the first is lower: -14.3% for the first, -6.43% for the second.

First: Cc1cccc(C(=O)N2c3nc(-c4ccco4)nn3C3(CCCCC3)[C@@H]3CCCC[C@@H]32)c1
Second: O=C(CCc1nc(CN2CCN(S(=O)(=O)c3ccc(Br)cc3)CC2)no1)N1CCCCC1
The “activity change, negative = cytotoxicity” value of the first is higher: 3.56% for the first, -20.1% for the second.

Compared with `Cc1ccccc1NC(=O)c1cc2c([nH]c1=O)CC(C)(C)CC2=O`, `CNC(=O)CN1C(=O)c2cccnc2Sc2ccccc21` is lower in “activity change, negative = cytotoxicity” value: 10.8% for the first, 0.0311% for the second.

First: Cc1c(Cl)cccc1NC(=O)C(=O)NCCc1csc2nc(-c3ccccc3F)nn12
Second: COc1ccccc1CNC(=O)c1ccc(CS(=O)c2ccccc2Cl)o1 (configuration not stated)
The “activity change, negative = cytotoxicity” value of the first is lower: -22.5% for the first, -6.85% for the second.

Compared with `Cc1ccc(N(CC(=O)NCc2ccc(Cl)cc2)S(=O)(=O)N(C)C)cc1`, `O=C(CN1CCN(Cc2ccc(Cl)cc2)C1=O)NCc1ccc(F)cc1` is lower in “activity change, negative = cytotoxicity” value: 13.9% for the first, 1.11% for the second.

Going from `Cc1ccsc1CN(C(=O)c1oc2ccc(Br)cc2c1C)C1CCS(=O)(=O)C1` (configuration not stated) to `CCC(=O)N1CCc2cc(CNS(=O)(=O)c3ccc(Br)s3)ccc21`, the “activity change, negative = cytotoxicity” value rises from -28.5% to -3.99%.

Compared with `COc1ccc(CCNc2nc3c(-c4cccc(F)c4)nnn3c3ccccc23)cc1OC`, `COc1ccc(-c2nc(Cn3c(=O)cc(C)c4c(C)nn(-c5ccccc5)c43)c(C)o2)c(OC)c1` is higher in “activity change, negative = cytotoxicity” value: -1.72% for the first, 9.69% for the second.

First: COc1ccc(-n2c(SC)nc3sc4c(c3c2=O)CCN(C(C)=O)C4)cc1
Second: CCOc1cc(C2C(C(=O)Nc3ccc(OC)cc3)=C(C)Nc3nc(SC)nn32)ccc1O (configuration not stated)
The “activity change, negative = cytotoxicity” value of the first is higher: 2.85% for the first, -26.7% for the second.

Going from `CC(=O)c1ccc(NC(=O)CCc2nc(-c3ccc(C)cc3)no2)cc1` to `CCOc1ccc(C2C(C(=O)Nc3ccc(Cl)cc3)=C(C)Nc3nc(C(F)(F)F)nn32)cc1` (configuration not stated), the “activity change, negative = cytotoxicity” value falls from -13.9% to -26.8%.

Compared with `CC(C)(C)OC(=O)N1CCC(c2c(C(=O)NCCc3ccsc3)cnn2-c2ccc(F)cc2F)CC1`, `COc1ccc(-c2nc(CN3CCC(C(=O)NCCN(CC(C)C)CC(C)C)CC3)c(C)o2)cc1OC` is higher in “activity change, negative = cytotoxicity” value: -27.8% for the first, -2.77% for the second.

For `CCOc1ccccc1CNCc1c(C(=O)O)c(C)n(Cc2ccc(C)cc2)c1C`, the “activity change, negative = cytotoxicity” value was -0.973%.
